The results in this text go back to PubChem BioAssay.

Experiment [1] is described as follows: antimalarial activity against Dd2 strain (AID 2302;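 active = growth inhibition above 50% at the single 2 µM test dose, taken to imply half-maximal potency below 2 µM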;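 also: 0% = DMSO untreated growth and 100% = chloroquine plus artemisinin killed control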). As to conditions: P. falciparum Dd2 in RBCs, LDH growth readout, 72 h; at 2 µM; stronger effect = higher value.
Experiment [2] in a line: HepG2 cytotoxicity, primary screen, cytotoxicity control for P. falciparum antimalarial project, cell-based, ATP luminescence (AID 2303;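 active = inhibition above 50%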;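 also: 0% = DMSO wells and 100% = digitonin-killed cells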). As to conditions: HepG2 viability, 24-48 h, at 10 µM, stronger effect = higher value.
Experiment [3] has as its target L-lactate dehydrogenase (Plasmodium falciparum (isolate CDC / Honduras)) (UniProt Q27743). As to the kind of experiment: PfLDH activity inhibition – cell lysate, 3D7 strain, counter-screen for P. falciparum growth inhibition project (AID 2304).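 Also: 0% = vehicle and 100% = reference inhibitor.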 As to conditions: P. falciparum 3D7 crude extract, LDH APAD/NBT absorbance; at 2 µM; stronger effect = higher value. A general note: A counterscreen serves to expose hits that act by an unwanted route or on another target.

Experiment [4] in a line: inhibition of 3D7 malaria parasite growth – strain 3D7 (AID 2306).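 Also: 0% = DMSO wells and 100% = chloroquine plus artemisinin control wells.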 As to conditions: P. falciparum 3D7 erythrocytic growth, LDH absorbance, 72 h; at 2 µM; stronger effect = higher value.
In experiment [5] the target is Calcium-dependent protein kinase 1 (Plasmodium falciparum (isolate 3D7)) (UniProt P62344). Kind of experiment: PfCDPK1 kinase inhibitors, biochemical, TCAMS library (AID 1159585; cut-off not given, nearly all actives have IC50 up to about 0.98 µM;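 also: inhibitors leave more ATP so luminescence rises with inhibition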). As to conditions: recombinant PfCDPK1, Kinase-Glo ATP depletion luminescence. (In Kinase-Glo more light means more ATP remaining.)
For experiment [6], the target named is Plasmodium falciparum protein kinase 6 (PK6, PF3D7_1337100) (UniProt Q8IDW1). Kind of experiment: PfPK6 kinase inhibitors, biochemical, TCAMS library (AID 1159586). As to conditions: recombinant PfPK6, Kinase-Glo ATP depletion luminescence.
In experiment [7] the target is Protein kinase 7 (PK7), Plasmodium falciparum 3D7 (PF3D7_0213400) (UniProt Q7YTF7). Kind of experiment: inhibition of Plasmodium PK7 catalytic activity – biochemical, TCAMS antimalarial set, Kinase-Glo luminescence (AID 1159587). As to conditions: recombinant PfPK7, Kinase-Glo ATP depletion luminescence.
In experiment [8] the target is Calcium-dependent protein kinase 4 (Plasmodium falciparum (isolate 3D7)) (UniProt Q8IBS5). As to the kind of experiment: PfCDPK4 kinase inhibitors, biochemical, TCAMS library (AID 1159588; cut-off not given, nearly all actives have IC50 up to about 0.91 µM). As to conditions: recombinant PfCDPK4, Kinase-Glo ATP depletion luminescence.

Unmarked numbers belong to inactive results. For part of these data: Potency and affinity values are given separately. The source made the active and inactive calls. Unless noted, no rule for the calls is given here.

Chain of Protein kinase 7 (PK7), Plasmodium falciparum 3D7 (PF3D7_0213400) (Q7YTF7 1-343): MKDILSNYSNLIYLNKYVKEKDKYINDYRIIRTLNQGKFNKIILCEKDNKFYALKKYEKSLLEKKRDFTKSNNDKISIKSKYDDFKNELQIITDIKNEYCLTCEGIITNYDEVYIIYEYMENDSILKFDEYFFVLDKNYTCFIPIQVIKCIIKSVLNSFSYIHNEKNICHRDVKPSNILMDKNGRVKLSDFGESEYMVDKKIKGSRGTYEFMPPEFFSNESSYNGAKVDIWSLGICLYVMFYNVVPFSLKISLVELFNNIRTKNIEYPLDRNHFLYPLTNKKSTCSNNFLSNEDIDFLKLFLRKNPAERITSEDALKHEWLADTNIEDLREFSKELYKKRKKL
Chain of Calcium-dependent protein kinase 4 (Plasmodium falciparum (isolate 3D7)) (Q8IBS5 whole entry, looked up): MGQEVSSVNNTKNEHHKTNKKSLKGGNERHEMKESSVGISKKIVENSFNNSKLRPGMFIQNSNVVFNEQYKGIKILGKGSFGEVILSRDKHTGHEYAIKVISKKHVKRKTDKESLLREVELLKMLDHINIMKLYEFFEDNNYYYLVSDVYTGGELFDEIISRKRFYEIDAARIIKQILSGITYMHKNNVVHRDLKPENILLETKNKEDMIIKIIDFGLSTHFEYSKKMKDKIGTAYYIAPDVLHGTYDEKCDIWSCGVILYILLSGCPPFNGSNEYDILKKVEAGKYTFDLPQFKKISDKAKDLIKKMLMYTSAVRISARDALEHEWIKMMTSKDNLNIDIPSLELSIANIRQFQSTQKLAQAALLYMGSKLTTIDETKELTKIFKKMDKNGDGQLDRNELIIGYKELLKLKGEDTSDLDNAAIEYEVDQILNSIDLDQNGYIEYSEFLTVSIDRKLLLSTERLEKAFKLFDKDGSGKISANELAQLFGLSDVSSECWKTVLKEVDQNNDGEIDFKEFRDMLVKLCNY
Chain of Calcium-dependent protein kinase 1 (Plasmodium falciparum (isolate 3D7)) (P62344 whole entry, looked up): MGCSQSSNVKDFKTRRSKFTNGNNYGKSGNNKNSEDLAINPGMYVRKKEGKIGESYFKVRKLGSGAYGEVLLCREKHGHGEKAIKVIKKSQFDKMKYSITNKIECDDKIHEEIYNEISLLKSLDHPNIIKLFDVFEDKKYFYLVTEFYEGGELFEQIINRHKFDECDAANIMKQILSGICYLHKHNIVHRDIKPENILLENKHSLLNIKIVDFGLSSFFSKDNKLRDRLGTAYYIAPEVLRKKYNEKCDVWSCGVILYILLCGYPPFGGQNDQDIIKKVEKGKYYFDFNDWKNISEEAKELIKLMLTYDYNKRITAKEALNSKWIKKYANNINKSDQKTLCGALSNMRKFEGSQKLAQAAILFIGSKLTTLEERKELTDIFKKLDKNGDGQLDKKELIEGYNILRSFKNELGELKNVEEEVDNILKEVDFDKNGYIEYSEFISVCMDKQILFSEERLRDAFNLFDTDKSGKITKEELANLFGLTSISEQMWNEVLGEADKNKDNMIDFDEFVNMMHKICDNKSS
Chain of Plasmodium falciparum protein kinase 6 (PK6, PF3D7_1337100) (Q8IDW1 1-305): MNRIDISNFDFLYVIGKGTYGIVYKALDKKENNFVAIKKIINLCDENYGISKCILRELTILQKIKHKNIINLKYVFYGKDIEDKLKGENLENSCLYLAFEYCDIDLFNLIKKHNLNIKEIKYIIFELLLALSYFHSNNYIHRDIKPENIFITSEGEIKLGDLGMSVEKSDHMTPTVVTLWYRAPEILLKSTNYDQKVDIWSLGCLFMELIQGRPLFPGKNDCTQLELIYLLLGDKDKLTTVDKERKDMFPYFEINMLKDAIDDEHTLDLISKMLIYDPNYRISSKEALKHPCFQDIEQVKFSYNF
Chain of L-lactate dehydrogenase (Plasmodium falciparum (isolate CDC / Honduras)) (Q27743 whole entry, looked up): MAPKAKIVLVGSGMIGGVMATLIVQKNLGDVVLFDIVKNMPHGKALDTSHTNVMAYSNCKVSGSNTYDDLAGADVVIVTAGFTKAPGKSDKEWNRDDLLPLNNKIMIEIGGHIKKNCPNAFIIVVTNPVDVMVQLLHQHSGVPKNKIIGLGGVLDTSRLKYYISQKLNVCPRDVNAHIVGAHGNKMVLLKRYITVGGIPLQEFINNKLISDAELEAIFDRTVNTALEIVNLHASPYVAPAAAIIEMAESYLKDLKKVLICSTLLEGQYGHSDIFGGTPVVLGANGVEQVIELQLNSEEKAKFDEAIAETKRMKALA

With `CCOC(=O)C1=C(C)N=c2sc(=Cc3cc(Cl)ccc3O)c(=O)n2C1c1ccc(OC)cc1` (stereo not drawn), the growth inhibition in experiment [1] is 65% (active); in experiment [4] it was 99% (active). In addition, the inhibition (commonly the drop in the measured response relative to a control, in per cent) in experiment [2] is -6%; in experiment [3], -3%. Besides, the result in experiment [5], in experiment [6], in experiment [7] and in experiment [8] was inactive.
As to `CCCc1ccc(S(=O)(=O)NC2CCN(c3ccnc(Nc4ccc(F)cc4)n3)C2)cc1` (stereo not drawn), the growth inhibition in experiment [1] was 56% (active); in experiment [4], 95% (active). Moreover, the inhibition in experiment [2] was 40%; in experiment [3], -6%. For the same molecule, the outcome in experiment [5], in experiment [6], in experiment [7] and in experiment [8] was inactive.
For the molecule `CCCCN(CCCC)CCNC(=O)c1ccc(-c2nc3ccc(Cl)cc3[nH]2)c(OCC)c1`, the figures for the growth inhibition in experiment [1] and in experiment [4] were 80% (active) and 101% (active), respectively. The results for the inhibition in experiment [2] and in experiment [3] were 0% and 9%, respectively. The outcome in experiment [5], in experiment [6], in experiment [7] and in experiment [8] was inactive.
`Nc1nc(N)c2c(ccn2Cc2cc3c(cc2Cl)OCO3)n1`: the growth inhibition was 11% in experiment [1] and 98% (active) in experiment [4]. The inhibition in experiment [2] is 67% (active); in experiment [3], -3%. In addition, the result in experiment [5], in experiment [6], in experiment [7] and in experiment [8] was inactive.
On to `Clc1ccc(CNc2nc(NCCc3cnc[nH]3)nc(Nc3ccc4c(c3)OCO4)n2)cc1`, for which the growth inhibition in experiment [1] was 6%; in experiment [4] it was 84% (active). In addition, the results for the inhibition in experiment [2] and in experiment [3] were 8% and -2%, respectively. The outcome in experiment [5], in experiment [6], in experiment [7] and in experiment [8] was inactive.
For the molecule `COc1ccc(-c2ccc(NC(=O)c3ccc(Cl)cc3)cc2)cc1CN(C)CCO`, the growth inhibition in experiment [1] was 43%; in experiment [4], 92% (active). Moreover, the figures for the inhibition in experiment [2] and in experiment [3] were 43% and 0%, respectively. For the same molecule, the result in experiment [5], in experiment [6], in experiment [7] and in experiment [8] was inactive.
As for `O=C(Nc1ccc2c(c1)CCC2)c1cccc(N2CCN(c3ccncc3)CC2)c1`, the growth inhibition is 22% in experiment [1] and 92% (active) in experiment [4]. Moreover, the inhibition in experiment [2] is 35%; in experiment [3] it was -2%. Moreover, the outcome in experiment [5], in experiment [6], in experiment [7] and in experiment [8] was inactive.
Consider `NOCCCCOc1ccccc1`, for which the growth inhibition in experiment [1] was 2%; in experiment [4] it was 99% (active). Further, the inhibition in experiment [2] is 12%; in experiment [3] it was -4%. In addition, the result in experiment [5], in experiment [6], in experiment [7] and in experiment [8] was inactive.
`Cc1cccc(C(=O)NCCCN2CCC(NC(=O)/C=C/c3ccc(Cl)c(Cl)c3)CC2)c1`: the growth inhibition was 23% in experiment [1] and 98% (active) in experiment [4]. Also, the inhibition in experiment [2] was 39%; in experiment [3], 1%. In addition, the outcome in experiment [5], in experiment [6], in experiment [7] and in experiment [8] was inactive.
Consider `Cc1ccc(C)c(NC(=O)CC2C(=O)N(c3ccccc3)C(=S)N2Cc2ccco2)c1` (stereo not drawn), for which the growth inhibition in experiment [1] is 99% (active); in experiment [4], 101% (active). Further, the inhibition in experiment [2] was 9%; in experiment [3], -1%. The outcome in experiment [5], in experiment [6], in experiment [7] and in experiment [8] was inactive.
On to `COc1ccccc1N1CCN(C(C(=O)NCc2cccc(F)c2)c2ccc(C)cc2)CC1` (stereo not drawn), for which the growth inhibition in experiment [1] is 80% (active); in experiment [4] it was 94% (active). Also, the inhibition was 4% in experiment [2] and 1% in experiment [3]. Also, the result in experiment [5], in experiment [6], in experiment [7] and in experiment [8] was inactive.
On to `OCC(CO)(CO)NCc1ccc2c3c(cccc13)-c1ccccc1-2`, for which the growth inhibition in experiment [1] was 76% (active); in experiment [4], 87% (active). Further, the inhibition is 73% (active) in experiment [2] and 0% in experiment [3]. The outcome in experiment [5], in experiment [6], in experiment [7] and in experiment [8] was inactive.
As to `CCCCNCC(O)COc1ccccc1-c1ccc(N/N=C/c2cccc3ccccc23)nn1` (stereo not drawn), the growth inhibition was 8% in experiment [1] and 99% (active) in experiment [4]. For the same molecule, the inhibition was 38% in experiment [2] and -4% in experiment [3]. Further, the result in experiment [5], in experiment [6], in experiment [7] and in experiment [8] was inactive.
As to `FC(F)(F)Oc1ccc(Nc2cc(-c3ccncc3)nc(-c3cccnc3)n2)cc1`, the growth inhibition is 52% (active) in experiment [1] and 94% (active) in experiment [4]. The inhibition in experiment [2] is 24%; in experiment [3], 0%. Further, the outcome in experiment [5], in experiment [6], in experiment [7] and in experiment [8] was inactive.
For the molecule `Ic1cc(CNC2CCCCC2)ccc1OCc1cccc(COc2ccc(CNC3CCCCC3)cc2I)c1`, the growth inhibition in experiment [1] is 34%; in experiment [4] it was 93% (active). The results for the inhibition in experiment [2] and in experiment [3] were -1% and -4%, respectively. The result in experiment [5], in experiment [6], in experiment [7] and in experiment [8] was inactive.
Regarding `N#Cc1ccc2[nH]cc(C(=O)CCCCCN(Cc3ccccc3)Cc3ccccc3)c2c1`, the growth inhibition in experiment [1] is 97% (active); in experiment [4], 93% (active). Moreover, the inhibition in experiment [2] is 10%; in experiment [3], 2%. The outcome in experiment [5], in experiment [6], in experiment [7] and in experiment [8] was inactive.
For the molecule `Cc1cc2nc(-c3ccc(C(=O)NCCCc4ccccc4)cc3)[nH]c2cc1C`, the growth inhibition is 5% in experiment [1] and 91% (active) in experiment [4]. The inhibition in experiment [2] was 7%; in experiment [3], -2%. In addition, the result in experiment [5], in experiment [6], in experiment [7] and in experiment [8] was inactive.
For the molecule `COc1ccc2ccccc2c1CCCCN1CCN(CC(c2ccc(F)cc2)N2CCN(C(C)C)CC2)CC1` (stereo not drawn), the results for the growth inhibition in experiment [1] and in experiment [4] were 83% (active) and 100% (active), respectively. Also, the figures for the inhibition in experiment [2] and in experiment [3] were 92% (active) and 2%, respectively. Also, the outcome in experiment [5], in experiment [6], in experiment [7] and in experiment [8] was inactive.
With `COc1cccc(CNC(=O)c2cccc(-c3cccc(CN4CCC(N5CCCC5)CC4)c3)n2)c1`, the values for the growth inhibition in experiment [1] and in experiment [4] were 76% (active) and 100% (active), respectively. Moreover, the inhibition in experiment [2] was 22%; in experiment [3] it was 1%. The result in experiment [5], in experiment [6], in experiment [7] and in experiment [8] was inactive.
Turning to `O=C(NCc1ccc(C(=O)NC2CCCCC2)cc1)c1ccc(O)c(-c2ccc(Cl)c(Cl)c2)c1`, the growth inhibition in experiment [1] is -4%; in experiment [4], 93% (active). The inhibition in experiment [2] was 5%; in experiment [3] it was -6%. For the same molecule, the result in experiment [5], in experiment [6], in experiment [7] and in experiment [8] was inactive.
As to `Cc1cccc2[nH]c(-c3ccc(-c4ccc(CN5CCC(CO)CC5)cc4)s3)nc12`, the figures for the growth inhibition in experiment [1] and in experiment [4] were 82% (active) and 101% (active), respectively. In addition, the values for the inhibition in experiment [2] and in experiment [3] were 15% and -10%, respectively. Besides, the result in experiment [5], in experiment [6], in experiment [7] and in experiment [8] was inactive.
